Data from the supplement of paper PMC10849652.
The full data set covers some 8,800 targets. This sample favours those with a hit. About 0.5% of all pairs of compound and target were hits.

Key:
Test in all cases: log2 fold change, soluble protein after heating vs DMSO (PISA); higher = thermal stabilisation; K562 lysate, 10 uM; active = over 0.2 and 3.5 SD of the protein, either way, in both replicates (recomputed)
erlotinib = compound: C#Cc1cccc(Nc2ncnc3cc(OCCOC)c(OCCOC)cc23)c1 [erlotinib]
Procedure, shortened: (§1)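 Pellets of K562 cells were dounce-homogenised in PBS pH 7.4 with 1 mM MgCl2, and the crude extract was held at 1 mg/mL protein for a 30 min treatment with 10 μM compound. Aliquots were heated for 3 min over 48°C-58°C and pooled before NP-40 was added to 0.5% at 4°C. The supernatant from 21,000xg for 90 min was quantified by TMTpro 16plex LC-MS/MS with channel sums equalised. Values are reported from duplicates as log-two fold change in thermal stability relative to solvent controls.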

[1] = compound: C/C(=N\NC(=O)C1=CC(=CC=C1)S(=O)(=O)N2CCOCC2)/C3=C(C=CC(=C3)Cl)O
Procedure, shortened: as §1

[2] = compound: C1=CC(=CC=C1C2=NC3=C(N2)C=C(C=C3)C(=O)N)OC4=CC=C(C=C4)Cl
Procedure, shortened: as §1

[3] = compound: C1=CC2=C(C=CC(=C2)/C=C\3/C(=O)NC(=NCC4=CC=CS4)S3)N=C1
Procedure, shortened: as §1

[4] = compound: C1=CC=C(C=C1)C2=NC(=C(N2)C3=CC=NC=C3)C4=CC(=C(C=C4)Cl)O
Procedure, shortened: as §1

[5] = compound: C1=CC=C2C(=C1)C3=NNC4=CC=CC(=C43)C2=O
Procedure, shortened: as §1

[6] = compound: C1CCN(C1)C(=O)NC2=CC=CC(=C2)NC3=NC=C(C(=N3)NCCC4=CN=CN4)Br
Procedure, shortened: as §1

[7] = compound: C1CN(CCC1(CC2=CC=C(C=C2)Cl)N)C3=NC=NC4=C3C=CN4
Procedure, shortened: as §1

IRAK-1-4 Inhibitor I = compound: C1COCCN1CCN2C3=CC=CC=C3N=C2NC(=O)C4=CC(=CC=C4)[N+](=O)[O-] [IRAK-1-4 Inhibitor I]
Procedure, shortened: as §1

[8] = compound: C1=CC2=NC=CN=C2C=C1/C=C/3\C(=O)NC(=O)S3
Procedure, shortened: as §1

Measured: log2 fold change

PAPOLG (UniProt Q9BWT3)
inactive: erlotinib 0 | [1] -0.068 | [2] -0.092 | [3] 0.035 | [4] 0.055 | [5] 0.041 | [6] -0.086 | [7] 0.104 | IRAK-1-4 Inhibitor I 0.136

PANK1 (UniProt Q8TE04)
inactive: erlotinib -0.003 | [1] -0.048 | [2] 0.033 | [3] 0.026 | [8] 0.098 | [4] 0.015 | [5] -0.069 | [6] -0.036 | [7] 0.054 | IRAK-1-4 Inhibitor I -0.061

NFAT5 isoform 5 (UniProt O94916)
inactive: erlotinib -0.06 | [1] -0.012 | [2] 0.016 | [3] -0.036 | [8] 0.049 | [4] -0.008 | [5] -0.012 | [6] -0.006 | [7] 0.02 | IRAK-1-4 Inhibitor I 0.047

MYBL2 (UniProt P10244)
inactive: erlotinib 0.02 | [1] 0.014 | [2] -0.011 | [3] 0.035 | [4] 0.005 | [5] 0.078 | [6] -0.013 | [7] -0.036 | IRAK-1-4 Inhibitor I 0.009

NUB1 (UniProt H7C5N1)
inactive: [4] 0.163 | IRAK-1-4 Inhibitor I 0.183

N4BP2 (UniProt Q86UW6)
inactive: erlotinib 0.04 | [1] -0.029 | [2] -0.09 | [3] 0.069 | [8] -0.015 | [4] 0.001 | [5] 0.106 | [6] -0.021 | [7] -0.068 | IRAK-1-4 Inhibitor I -0.022

MRPL53 (UniProt Q96EL3)
inactive: erlotinib -0.036 | [1] -0.103 | [2] 0.042 | [3] 0.014 | [8] -0.004 | [4] -0.015 | [5] -0.049 | [6] -0.07 | [7] 0.096 | IRAK-1-4 Inhibitor I 0.026

MXRA7 (UniProt P84157)
inactive: erlotinib -0.001 | [1] 0.062 | [2] 0.118 | [3] 0.17 | [4] -0.062 | [5] -0.135 | [6] 0.02 | [7] 0 | IRAK-1-4 Inhibitor I -0.043

MYO10 (UniProt Q9HD67)
inactive: erlotinib -0.044 | [1] -0.13 | [2] 0.19 | [3] 0.017 | [8] -0.062 | [4] 0.014 | [5] -0.16 | IRAK-1-4 Inhibitor I 0.102

PAGE2B (UniProt Q5JRK9)
inactive: erlotinib 0.056 | [1] 0.038 | [2] -0.033 | [3] -0.085 | [4] -0.021 | [5] 0.093 | [6] 0.055 | [7] 0.055 | IRAK-1-4 Inhibitor I 0.148

MYLK (UniProt Q15746)
inactive: [1] -0.067 | [3] 0.027 | [8] 0.025 | [5] 0.345 | [6] 0.106 | [7] -0.262

ORC1 (UniProt Q13415)
inactive: [6] 0.216 | [7] 0.05

NCOR1 (UniProt O75376)
Chain of UniProt O75376 (O75376 whole entry, looked up): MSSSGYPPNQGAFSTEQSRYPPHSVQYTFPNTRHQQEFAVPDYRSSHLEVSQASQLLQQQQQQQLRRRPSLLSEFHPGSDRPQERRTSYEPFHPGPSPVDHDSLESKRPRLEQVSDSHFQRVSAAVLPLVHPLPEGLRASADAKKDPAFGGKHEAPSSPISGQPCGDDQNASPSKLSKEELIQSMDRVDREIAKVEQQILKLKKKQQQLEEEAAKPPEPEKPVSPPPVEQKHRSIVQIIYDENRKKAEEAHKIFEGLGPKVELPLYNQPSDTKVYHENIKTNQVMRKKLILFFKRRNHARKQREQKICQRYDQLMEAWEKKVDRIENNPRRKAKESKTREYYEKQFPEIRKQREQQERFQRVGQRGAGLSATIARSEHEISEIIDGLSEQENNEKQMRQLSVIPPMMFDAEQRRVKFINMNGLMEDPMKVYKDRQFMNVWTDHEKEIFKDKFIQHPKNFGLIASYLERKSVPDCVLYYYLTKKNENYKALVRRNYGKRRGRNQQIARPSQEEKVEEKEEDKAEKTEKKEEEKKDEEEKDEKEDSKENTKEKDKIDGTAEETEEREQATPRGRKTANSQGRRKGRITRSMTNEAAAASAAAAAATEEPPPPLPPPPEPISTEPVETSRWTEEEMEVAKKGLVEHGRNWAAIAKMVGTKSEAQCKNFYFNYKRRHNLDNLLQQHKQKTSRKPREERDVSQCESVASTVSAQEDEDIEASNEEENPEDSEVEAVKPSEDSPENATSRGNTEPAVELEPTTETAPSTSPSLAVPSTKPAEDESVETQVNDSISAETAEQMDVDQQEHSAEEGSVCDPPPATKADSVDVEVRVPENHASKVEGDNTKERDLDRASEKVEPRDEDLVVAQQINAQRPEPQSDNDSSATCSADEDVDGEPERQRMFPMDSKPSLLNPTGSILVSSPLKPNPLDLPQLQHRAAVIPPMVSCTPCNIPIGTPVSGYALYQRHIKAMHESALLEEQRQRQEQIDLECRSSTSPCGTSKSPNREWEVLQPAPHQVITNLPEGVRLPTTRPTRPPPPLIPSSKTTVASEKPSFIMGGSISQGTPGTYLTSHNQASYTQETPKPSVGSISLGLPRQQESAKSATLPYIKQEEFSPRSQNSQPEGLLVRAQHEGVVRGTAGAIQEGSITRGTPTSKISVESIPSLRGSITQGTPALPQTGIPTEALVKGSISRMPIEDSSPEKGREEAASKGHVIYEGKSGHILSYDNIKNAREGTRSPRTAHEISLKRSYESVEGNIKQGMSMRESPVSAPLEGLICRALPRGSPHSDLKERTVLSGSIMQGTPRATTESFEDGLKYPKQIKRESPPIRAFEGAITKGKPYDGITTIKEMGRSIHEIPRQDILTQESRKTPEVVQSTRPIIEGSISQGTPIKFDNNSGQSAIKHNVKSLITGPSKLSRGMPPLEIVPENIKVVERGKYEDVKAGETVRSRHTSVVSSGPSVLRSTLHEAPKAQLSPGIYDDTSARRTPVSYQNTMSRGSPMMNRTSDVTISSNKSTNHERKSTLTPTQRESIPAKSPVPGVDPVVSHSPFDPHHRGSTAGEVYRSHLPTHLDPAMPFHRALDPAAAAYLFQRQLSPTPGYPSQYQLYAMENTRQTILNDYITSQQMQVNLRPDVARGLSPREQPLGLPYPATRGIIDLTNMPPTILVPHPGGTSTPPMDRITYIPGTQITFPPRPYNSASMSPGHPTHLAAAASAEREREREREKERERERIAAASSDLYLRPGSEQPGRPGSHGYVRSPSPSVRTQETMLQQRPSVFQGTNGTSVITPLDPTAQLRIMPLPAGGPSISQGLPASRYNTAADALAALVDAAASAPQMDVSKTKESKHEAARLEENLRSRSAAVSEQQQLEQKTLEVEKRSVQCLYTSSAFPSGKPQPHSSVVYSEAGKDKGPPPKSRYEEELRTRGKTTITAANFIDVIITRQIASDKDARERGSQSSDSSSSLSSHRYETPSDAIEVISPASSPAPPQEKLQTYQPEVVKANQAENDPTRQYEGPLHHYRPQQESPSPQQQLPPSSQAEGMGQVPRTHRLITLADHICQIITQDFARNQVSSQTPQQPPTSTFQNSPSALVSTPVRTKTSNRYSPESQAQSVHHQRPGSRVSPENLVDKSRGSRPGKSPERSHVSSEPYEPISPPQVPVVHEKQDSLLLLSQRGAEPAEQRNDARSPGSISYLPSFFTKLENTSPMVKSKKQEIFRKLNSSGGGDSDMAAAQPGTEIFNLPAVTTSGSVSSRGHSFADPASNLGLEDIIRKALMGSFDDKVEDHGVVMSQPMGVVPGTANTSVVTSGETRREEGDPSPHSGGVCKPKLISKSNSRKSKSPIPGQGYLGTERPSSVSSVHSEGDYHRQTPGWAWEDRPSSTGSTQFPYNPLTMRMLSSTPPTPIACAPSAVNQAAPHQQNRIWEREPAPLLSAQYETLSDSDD
inactive: erlotinib 0.011 | [1] -0.05 | [2] 0.081 | [3] 0.004 | [8] -0.014 | [4] -0.041 | [5] -0.001 | [6] 0.009 | [7] 0.019 | IRAK-1-4 Inhibitor I 0.022

NPLOC4 (UniProt I3L3I1)
inactive: [8] -0.029 | [6] -0.128 | [7] 0.046

MRPL51 (UniProt Q4U2R6)
inactive: erlotinib -0.067 | [1] -0.05 | [2] -0.027 | [3] 0.08 | [8] -0.036 | [4] -0.039 | [5] 0.036 | [6] -0.006 | [7] -0.09 | IRAK-1-4 Inhibitor I 0.001

MYH6 (UniProt P13533)
inactive: erlotinib 0.107 | [2] 0.08 | [8] 0.304 | [4] 0.029 | [6] -0.049 | [7] 0.115 | IRAK-1-4 Inhibitor I 0.052

PARD3B (UniProt Q8TEW8)
inactive: erlotinib 0.025 | [2] -0.084

NUDT5 (UniProt C9JYY9)
inactive: erlotinib 0.098 | [2] -0.157 | [6] -0.069 | [7] 0.034

PAGE4 (UniProt O60829)
Chain of UniProt O60829 (O60829 whole entry, looked up): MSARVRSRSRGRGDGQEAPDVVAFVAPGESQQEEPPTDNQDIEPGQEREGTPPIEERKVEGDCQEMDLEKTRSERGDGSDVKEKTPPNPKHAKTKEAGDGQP
inactive: erlotinib -0.423 | [2] 0.098 | [8] 0.034 | [4] 0.015 | [6] -0.068 | [7] -0.095 | IRAK-1-4 Inhibitor I -0.034

NAA16 (UniProt Q6N069)
inactive: [1] -0.036 | [3] -0.022 | [8] 0.027 | [4] -0.127 | [5] -0.206 | [6] 0.136 | [7] -0.038 | IRAK-1-4 Inhibitor I 0.017

NUDT6 (UniProt P53370)
inactive: erlotinib -0.01 | [1] 0.113 | [2] -0.02 | [4] -0.008 | [5] 0.111 | [6] -0.06 | [7] 0.06 | IRAK-1-4 Inhibitor I 0.032
active: [3] -0.518

OSBPL1A (UniProt Q9BXW6)
inactive: erlotinib 0.235 | [2] 0.205 | [8] 0.038

OTUD7B (UniProt Q6GQQ9)
inactive: erlotinib 0.028 | [1] -0.06 | [2] 0.075 | [3] -0.026 | [8] -0.017 | [4] -0.006 | [5] -0.076 | [6] -0.002 | [7] 0.032 | IRAK-1-4 Inhibitor I -0.039

NFATC4 isoform 2 (UniProt Q14934)
active: [1] -0.627
inactive: [3] -0.132 | [8] -0.064 | [5] -0.224 | [6] -0.07 | [7] -0.012

NUMB isoform 2 (UniProt P49757)
inactive: [4] 0.304 | IRAK-1-4 Inhibitor I 0.021

MYO9A isoform 4 (UniProt B2RTY4)
Chain of UniProt B2RTY4 (B2RTY4 whole entry, looked up): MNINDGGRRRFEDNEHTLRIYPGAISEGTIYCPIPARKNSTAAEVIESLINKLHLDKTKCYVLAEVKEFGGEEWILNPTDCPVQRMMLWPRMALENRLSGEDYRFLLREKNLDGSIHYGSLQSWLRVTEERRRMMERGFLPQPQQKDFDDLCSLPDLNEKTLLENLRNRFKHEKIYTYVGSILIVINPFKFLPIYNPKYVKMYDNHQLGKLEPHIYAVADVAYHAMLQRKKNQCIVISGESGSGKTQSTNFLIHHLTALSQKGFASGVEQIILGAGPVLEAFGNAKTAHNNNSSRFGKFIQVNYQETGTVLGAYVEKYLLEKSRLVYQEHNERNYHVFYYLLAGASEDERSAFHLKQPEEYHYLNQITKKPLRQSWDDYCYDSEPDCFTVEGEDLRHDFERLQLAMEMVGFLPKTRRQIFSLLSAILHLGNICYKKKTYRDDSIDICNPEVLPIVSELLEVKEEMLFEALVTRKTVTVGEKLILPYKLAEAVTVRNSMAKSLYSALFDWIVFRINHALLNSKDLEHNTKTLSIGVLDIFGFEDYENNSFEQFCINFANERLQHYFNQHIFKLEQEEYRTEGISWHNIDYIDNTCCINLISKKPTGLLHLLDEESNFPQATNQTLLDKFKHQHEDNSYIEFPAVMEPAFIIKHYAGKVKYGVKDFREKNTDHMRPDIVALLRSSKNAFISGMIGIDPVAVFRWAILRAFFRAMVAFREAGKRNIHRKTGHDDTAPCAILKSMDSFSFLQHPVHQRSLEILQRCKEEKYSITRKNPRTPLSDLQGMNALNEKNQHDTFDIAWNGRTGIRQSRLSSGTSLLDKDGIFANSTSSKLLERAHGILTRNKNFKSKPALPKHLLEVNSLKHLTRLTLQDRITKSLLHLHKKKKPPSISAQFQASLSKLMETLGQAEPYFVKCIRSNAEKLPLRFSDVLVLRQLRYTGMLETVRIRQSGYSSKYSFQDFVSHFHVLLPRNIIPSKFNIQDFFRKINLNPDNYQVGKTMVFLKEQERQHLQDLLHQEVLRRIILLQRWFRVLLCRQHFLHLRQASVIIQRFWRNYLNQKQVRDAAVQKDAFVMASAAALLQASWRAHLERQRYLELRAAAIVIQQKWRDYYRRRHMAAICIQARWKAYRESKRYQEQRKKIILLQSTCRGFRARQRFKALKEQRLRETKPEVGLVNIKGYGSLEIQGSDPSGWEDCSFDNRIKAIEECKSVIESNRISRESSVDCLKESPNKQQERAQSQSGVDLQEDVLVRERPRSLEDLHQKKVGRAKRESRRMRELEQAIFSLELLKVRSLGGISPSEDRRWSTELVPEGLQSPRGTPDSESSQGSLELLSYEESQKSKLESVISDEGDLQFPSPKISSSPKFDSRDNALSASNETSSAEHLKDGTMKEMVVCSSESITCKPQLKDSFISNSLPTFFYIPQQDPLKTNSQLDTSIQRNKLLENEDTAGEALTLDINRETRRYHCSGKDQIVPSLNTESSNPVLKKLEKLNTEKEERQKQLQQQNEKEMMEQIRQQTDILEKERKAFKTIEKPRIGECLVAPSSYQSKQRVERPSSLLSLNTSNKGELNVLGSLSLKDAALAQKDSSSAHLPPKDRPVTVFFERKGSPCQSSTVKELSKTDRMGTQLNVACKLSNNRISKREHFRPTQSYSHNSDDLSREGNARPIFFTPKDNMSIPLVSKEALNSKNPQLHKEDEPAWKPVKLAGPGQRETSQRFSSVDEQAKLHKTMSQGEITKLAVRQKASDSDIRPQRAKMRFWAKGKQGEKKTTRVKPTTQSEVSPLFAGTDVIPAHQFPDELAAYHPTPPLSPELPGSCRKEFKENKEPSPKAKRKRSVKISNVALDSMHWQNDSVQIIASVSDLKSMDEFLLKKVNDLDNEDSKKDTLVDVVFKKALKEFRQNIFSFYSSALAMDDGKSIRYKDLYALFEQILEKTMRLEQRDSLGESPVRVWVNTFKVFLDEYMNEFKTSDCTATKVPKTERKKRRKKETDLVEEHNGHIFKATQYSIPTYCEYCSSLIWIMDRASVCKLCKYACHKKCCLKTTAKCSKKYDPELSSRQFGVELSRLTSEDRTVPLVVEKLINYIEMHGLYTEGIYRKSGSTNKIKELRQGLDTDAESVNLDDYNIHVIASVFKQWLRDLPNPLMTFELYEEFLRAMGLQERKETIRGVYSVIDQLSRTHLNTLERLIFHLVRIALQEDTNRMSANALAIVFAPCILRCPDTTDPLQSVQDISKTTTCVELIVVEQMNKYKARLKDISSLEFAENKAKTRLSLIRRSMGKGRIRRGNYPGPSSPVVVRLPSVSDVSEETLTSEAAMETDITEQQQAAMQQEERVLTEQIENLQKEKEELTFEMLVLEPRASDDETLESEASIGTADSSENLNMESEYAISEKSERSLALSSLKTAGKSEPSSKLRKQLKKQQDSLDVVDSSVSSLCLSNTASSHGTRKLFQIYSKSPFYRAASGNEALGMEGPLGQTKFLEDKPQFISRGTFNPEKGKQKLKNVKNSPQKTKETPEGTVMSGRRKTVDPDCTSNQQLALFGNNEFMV
inactive: erlotinib 0.074 | [1] 0.008 | [2] -0.125 | [3] -0.045 | [8] 0.153 | [4] -0.007 | [5] -0.05 | IRAK-1-4 Inhibitor I -0.059

MT-ATP8 (UniProt P03928)
inactive: erlotinib 0.069 | [1] 0.006 | [2] -0.006 | [3] -0.041 | [8] 0.103 | [4] -0.103 | [5] -0.062 | [6] 0.116 | [7] 0.068 | IRAK-1-4 Inhibitor I 0.033

PANK2 (UniProt Q9BZ23)
inactive: [1] -0.012 | [3] -0.019 | [8] 0.011 | [4] -0.078 | [5] -0.044 | [6] -0.008 | [7] -0.06 | IRAK-1-4 Inhibitor I 0.14

NOCT (UniProt Q9UK39)
inactive: erlotinib -0.129 | [2] 0.061 | [4] 0.1 | [6] -0.134 | [7] 0.06 | IRAK-1-4 Inhibitor I 0.007

NFAT5 isoform 4 (UniProt O94916)
inactive: [8] 0.161

MUC5AC (UniProt P98088)
inactive: [4] 0.015 | IRAK-1-4 Inhibitor I -0.074
